From PubChem BioAssay (Tox21)
Inconclusive results are not listed. Where a call stands in place of a potency, no number is given. The source made the active and inactive calls. Calls come from the whole dose curve; as a rule, active = well fitted activation curve with a large enough effect in the repeat runs; inconclusive = weak or mixed curves; inactive = flat fitted curve, though single readings scatter.

test: A CellTox Green Cytotoxicity Assay to monitor cytotoxicity in HepG2 cells - 40 hour (AID 1224879); settings: CellTox Green fluorescence; series mostly up to 76.8 µM; note: nearly all actives have a fitted effect of over 40% in size
Source text: National Center for Advancing Translational Sciences [NCATS]
NIH Chemical Genomics Center [NCGC]
U.S. Environmental Protection Agency [EPA]
National Institutes of Environmental Health Sciences [NIEHS]
National Toxicology Program [NTP]
Cell-based models are critical for drug discovery. Determining the natural cytotoxic effects resulting from test compounds is an essential research activity. A CellTox Green Cytotoxicity Assay to monitor cytotoxicity in real time of continues cell culture during 40 hours of the compound treatment was used to screen Tox21 10K library compounds in HepG2 cells. CellTox Green Cytotoxicity Assay is a nonlytic, homogeneous, biofluorescent method to measure cytotoxicity in cell culture after experimental manipulation. The assay system uses a proprietary asymmetric cyanine dye that is excluded from viable cells but preferentially stains the dead cell's DNA. […] Viable cells produce no appreciable increases in fluorescence. Therefore, the fluorescence signal produced by the binding interaction with dead cell DNA is proportional to cytotoxicity.
The mixture of HepG2 cell suspension and reagents were dispensed at 600cells/6 ul/well in 1536-well tissue culture treated black solid bottom plates using a Multidrop dispenser. After the assay plates were incubated at a 37 C/5% CO2 incubator for 5 hours, 23 nL of compounds dissolved in DMSO, positive and negative controls was transferred to the assay plate by a pintool work station. The plates were incubated at 37 C for 40 hours. The fluorescence intensity were measured at 0h, 8h, 16h, 24h, 32h and 40h time points using ViewLux plate reader during compound treatment.

| SMILES | Potency | cytotoxicity increase |
| --- | --- | --- |
| CC(C)S | inactive | – |
| Nc1ccc2ccccc2c1S(=O)(=O)O | inactive | – |
| Cc1c(-c2ccccc2)oc2c(C(=O)OCCN3CCCCC3)cccc2c1=O | inactive | – |
| OCCN(CCO)c1ccccc1 | inactive | – |
| CCCOc1ccc2c(c1)CC[C@@H]1[C@@H]2CC[C@]2(C)C(OC)CC[C@@H]12 (stereo not given in full) | inactive | – |
| NC(=O)NS(=O)(=O)c1ccc(Cl)cc1 | inactive | – |
| COc1cc(N)c(Cl)cc1C(=O)NC1CCN(Cc2ccccc2)CC1 | inactive | – |
| Nc1cccc(S(=O)(=O)O)c1 | inactive | – |
| NS(=O)(=O)c1cc(-c2nn[nH]n2)c(NCc2cccs2)cc1Cl | inactive | – |
| N#Cc1ccc(C(c2ccc(C#N)cc2)n2cncn2)cc1 | inactive | – |
| COc1cc(Cl)ccc1Cl | inactive | – |
| C=Cc1ccccc1 | inactive | – |
| CCc1nnc(NS(=O)(=O)c2ccc(N)cc2)s1 | inactive | – |
| CC(C)NC[C@@H](O)COc1cccc2ccccc12 | inactive | – |
| O=C1N(c2ccccc2)c2ccccc2C1(Cc1ccncc1)Cc1ccncc1 | inactive | – |
| O=C(O)C(=O)Cc1c[nH]c2ccccc12 | inactive | – |
| O=C(O)[C@@H](O)[C@H](O)[C@H](O)[C@@H](O)C(=O)O | inactive | – |
| NC(Cc1ccc(F)cc1)C(=O)O (stereo not given) | – | 7.77% [at 6.97 µM] (inactive) |
| CC(C)OC(C)C | inactive | – |
| CCCCNC(=S)NCCCC | inactive | – |

| SMILES | Potency | cytotoxicity increase |
| --- | --- | --- |
| CCN(CC)C(=O)N(CC)CC | inactive | – |
| Cc1cc2c(s1)Nc1ccccc1N=C2N1CCN(C)CC1 | inactive | – |
| CC(=O)OC(C)OC(C)=O | inactive | – |
| O=C1CCCCC1C1CCCCC1 (stereo not given) | inactive | – |
| CC(C)C1=CC2=CC[C@@H]3[C@](C)(CCC[C@@]3(C)C(=O)O)[C@H]2CC1 | inactive | – |
| CCCCC(=O)O[C@]1(C(=O)CO)[C@H](C)C[C@H]2[C@@H]3CCC4=CC(=O)C=C[C@]4(C)[C@@]3(F)[C@@H](O)C[C@@]21C | inactive | – |
| CC/C=C\CCOC(=O)C(C)C | inactive | – |
| CC1=C(O)C(=O)OC1C (stereo not given) | inactive | – |
| CC1CN(c2ccccc2)NC1=O (stereo not given) | inactive | – |
| CN1CCN(c2c(F)cc3c(=O)c(C(=O)O)cn(CCF)c3c2F)CC1 | inactive | – |
| O=C(CC(=O)C(F)(F)F)c1ccccc1 | inactive | – |
| COc1ccc(S(=O)(=O)Nc2nnc(CC(C)C)s2)cc1 | inactive | – |
| O=C1C=CC(=O)O1 | inactive | – |
| NC/C=C/C(=O)O | inactive | – |
| O=C1CCN(c2ccccc2)N1 | inactive | – |
| OC[C@H]1O[C@@H](O[C@H]2[C@H](O)[C@@H](O)[C@H](O)O[C@@H]2CO)[C@H](O)[C@@H](O)[C@H]1O | inactive | – |
| O=c1[nH]cnc2c1ncn2[C@@H]1O[C@H](CO)[C@@H](O)[C@H]1O | inactive | – |
| COc1cc(C)ccc1C(C)C | inactive | – |
| CCC/C=C/CO | inactive | – |
| COC(=O)/C=C(/C)N | inactive | – |
